Only some compounds are listed: those with a hit (about 2.3% of all), similar ones and a draw of the others.
M1 PAM parental = M1 PAM counterscreen hit in parental CHO-K1 cells | ATP EC20, Fluo-8 calcium fluorescence; 0% at ATP EC20, 100% at ATP max | activation, % at 3 µM | 0.02% of 360,000 active;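 active = activation above the run cutoff, the mean activation of all test compounds plus 3 SD, cut at about 40% in these data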;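 note: peak over basal fluorescence ratio in a 140 s read after ATP addition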
CHRM1 PAM = human CHRM1 positive allosteric modulation; P11229; CHO-K1 hM1, Fluo-8 calcium fluorescence, ACh EC20; 0% = ACh EC20, 100% = maximal ACh; activation, % at 3 µM; 0.088% of 360,000 active; AID 588819; in the data active = activation above about 19%, passing the limit was not always enough
Target sequence (P11229 whole entry, looked up): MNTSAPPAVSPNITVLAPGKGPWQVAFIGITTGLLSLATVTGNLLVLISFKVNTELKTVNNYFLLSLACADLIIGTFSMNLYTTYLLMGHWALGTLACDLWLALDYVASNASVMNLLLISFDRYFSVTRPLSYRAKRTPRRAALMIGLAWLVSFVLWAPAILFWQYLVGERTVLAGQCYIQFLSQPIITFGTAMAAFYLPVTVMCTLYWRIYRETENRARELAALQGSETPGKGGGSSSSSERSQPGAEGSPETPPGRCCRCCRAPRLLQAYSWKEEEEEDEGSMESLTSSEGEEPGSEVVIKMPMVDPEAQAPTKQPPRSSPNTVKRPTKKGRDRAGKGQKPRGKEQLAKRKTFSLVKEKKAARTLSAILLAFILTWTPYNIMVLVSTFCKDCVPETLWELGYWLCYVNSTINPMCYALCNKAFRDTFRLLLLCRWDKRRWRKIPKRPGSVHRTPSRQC
M1 antag = human CHRM1 antagonism; AID 588852; 1.3% of 360,000 active; CHO-K1 hM1, Fluo-8 calcium fluorescence, ACh EC80 antagonist; inhibition, % at 3 µM; P11229;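 active = percent inhibition above its own plate's cutoff, namely the mean of that plate's compound wells plus 3 SD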;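 note: peak over basal fluorescence ratio during 140 s after agonist addition; 0% = ACh EC80 plus DMSO and 100% = DMSO alone without agonist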
CHO-K1 Ca ag = counter-screen for M1 agonists: effect in parental CHO-K1 cells | Fluo-8 calcium fluorescence; scaled to maximal ATP response, vehicle zero | activation, % at 3 µM | 0.48% of 360,000 active; in the data active = activation above about 15%;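 note: untransfected CHO-K1 host cells lacking M1 receptor as counterscreen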
M1 ag = agonists of human M1 muscarinic receptor; AID 588814; P11229; CHO-K1 hM1, Fluo-8 calcium fluorescence, agonist mode; 0% DMSO, 100% acetylcholine EC100; activation, % at 3 µM; 0.33% of 360,000 active;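 active = activation above the run's mean compound activation plus 3 SD, cut at about 16% in these data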;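 note: peak over basal fluorescence ratio within a 140 s kinetic read after compound addition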
CHO-K1 Ca antag = counter-screen for M1 antagonists: effect in parental CHO-K1 cells. ATP-induced calcium, Fluo-8 fluorescence. inhibition, % at 3 µM. 0.6% of 360,000 active. AID 602250;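 active = inhibition above a per-plate cutoff, the plate's mean sample inhibition plus 3 SD, cut at about 24% in these data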;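 note: 0% = DMSO plus EC80 ATP and 100% = DMSO alone without ATP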
Starred values were filed as active, the others as inactive.

SMILES | M1 PAM parental | CHRM1 PAM | M1 antag | CHO-K1 Ca ag | M1 ag | CHO-K1 Ca antag
CCc1cccc(CC)c1N1C(=O)C2=C(SCCCS2)C1=O | -2 | -16 | 16 | 26* | 20* | 12
Fc1ccc2[nH]c3c(N4CCc5ccccc5C4)ncnc3c2c1 | -16 | -15 | 41* | 14 | 2 | 28*
COc1ccc(N2CCN(C(=O)c3cc(-c4cc(OC)ccc4OC)nc4ccccc34)CC2)cc1 | 0 | -6 | 24 | 7 | 0 | -9
O=C(Nc1ccccc1)C1=C[C@H](c2ccc(Br)cc2)C[C@H](OCc2ccc(CO)cc2)O1 | 21 | 2 | -10 | 0 | -2 | -11
O=C(O)[C@@H](c1ccccc1)N1Cc2ccccc2C1=O | -10 | 14 | -15 | 0 | 2 | 30*
O=C1/C(=C/c2ccc(N3CCCC3)cc2)NC(=S)N1C1CC1 | -11 | -22 | 35* | 56* | 34* | 45*
O=C(NNC(=O)c1ccccc1F)c1ccc(-n2cncn2)c([N+](=O)[O-])c1 | -14 | -12 | 36* | 0 | 1 | 18
CCCCn1c(-c2ccc(Cl)cc2)nc2c(=O)n(C)c(=O)[nH]c21 | 14 | 6 | -5 | 1 | -3 | -8
Cc1cc(N2CCN(C)CC2)ccc1NC(=O)c1cccc(S(=O)(=O)N2CCc3ccccc3C2)c1 | 0 | -28 | 79* | 1 | -9 | -4
C=CCOc1c(Cl)cc(CNCCCN2CCOCC2)cc1OC | 5 | 2 | -8 | 1 | -9 | -10
C#Cc1cccc(NC(=O)c2ccc3c(c2)C(=O)N(Cc2cccnc2)C3=O)c1 | -9 | -11 | 34* | 15 | 2 | 6
Cc1nn(CC(=O)N2CCC(C(N)=O)CC2)c(=O)c2nn(-c3ccccc3)c(C)c12 | -17 | 14 | -16 | 0 | -2 | 2
Cc1ccc2c(c1)N(C(=O)CCC(=O)N1CCN(c3ccccn3)CC1)CCO2 | -9 | -7 | 36* | 0 | -8 | 10
CC(C)CN(C(=O)Cn1nnc(-c2ccc(F)cc2)n1)C1CCS(=O)(=O)C1 (stereo not drawn) | -7 | 1 | -12 | 1 | 0 | 1
CCc1nc2ccc(C(=O)NCCc3c[nH]c4ccccc34)cn2c1N(C)CCCc1ccccc1 | 11 | -18 | 15 | 1 | -8 | -14
Clc1cccc2sc(-c3nnc(-c4ccccc4)o3)c(Cl)c12 | -7 | -2 | 4 | 0 | -3 | 26*
CC(C)NS(=O)(=O)c1ccc(NC(=O)C(C)Oc2ccc(C(=O)c3ccccc3)cc2)cc1 (stereo not drawn) | -2 | -19 | 66* | 44* | 57* | 51*
C[C@@H]1CN([C@H](C)CO)C(=O)CCCn2cc(nn2)CO[C@H]1CN(C)S(=O)(=O)c1ccc(F)cc1 | 7 | 14 | -14 | 0 | 0 | 26*
Cc1ccc(N/N=C(\C#N)C(N)=S)cc1C | -2 | 1 | 5 | 16* | 0 | 7
CC1(C(=O)NS(=O)(=O)c2ccc(C#N)cc2)CCN1C(=O)Cc1ccc(-c2ccccc2)cc1 (stereo not drawn) | 7 | 4 | -3 | 0 | -4 | -11
C#CC[N+](C)(C)CCCCCCCCCC | 20 | -17 | 21 | 0 | -8 | 0
Cc1ccn2cc(C34CC5CC(CC(C5)C3)C4)nc2c1 | 5 | -32 | 20 | 1 | -13 | -8
COc1ccc(CCNC(=O)C2CCCN2C(=O)Nc2ccc(F)cc2)cc1OC (stereo not drawn) | -1 | -1 | -7 | -1 | -3 | 1
CN(CC#CC(O)(c1ccccc1)c1ccccc1)C(C)(C)C | 9 | -25 | 100* | 0 | -9 | -5
CN(C)CCOC1c2ccccc2CSc2ccccc21 (stereo not drawn) | 5 | -25 | 99* | 0 | -8 | 1
SMILES | M1 PAM parental | CHRM1 PAM | M1 antag | CHO-K1 Ca ag | M1 ag | CHO-K1 Ca antag
Nc1nc(Nc2ccccc2)nc(N2CCOCC2)c1[N+](=O)[O-] | 8 | 5 | -2 | 1 | 1 | -1
COc1ccc(Cn2c(=O)[nH]c3cc(OC)c(OC)cc3c2=O)cc1 | 4 | -4 | 9 | 6 | -1 | -4
CN(C)C=Nc1nonc1-c1ccccc1 | 2 | 3 | -6 | 1 | -4 | -10
COCCN1CCC(CNCc2cn[nH]c2-c2ccc(C)c(C)c2)C1 (stereo not drawn) | 10 | 4 | -4 | 0 | -7 | -11
CCCN(CC(=O)Nc1ccccc1C)C(=O)c1cccc(S(=O)(=O)N2CCc3ccccc3C2)c1 | -14 | -14 | 35* | 13 | 0 | 16
COc1ccc(-n2c(-c3cccc(OC)c3)nc(=S)c3c2CCCC3)cc1 | 9 | -35 | 60* | 1 | -15 | -11
CC(C)N(CC#CC(O)(c1ccccc1)c1ccccc1)CCO | 22 | -25 | 84* | 1 | -8 | -10
CC(=O)Nc1ccc(S(=O)(=O)N2CCC3(CC2)CC(=O)c2ccccc2O3)cc1 | -17 | -15 | 32* | 2 | -3 | 9
COc1ccccc1N1CCN(Cc2cn[nH]c2-c2ccc(F)cc2)CC1 | 27 | 16 | -19 | 19* | 44* | -32
CC(=O)Nc1sc(N/N=C\c2ccco2)nc1-c1cccs1 | -9 | 1 | 2 | 1 | 1 | -6
O=C(CCCCN1CCCCC1)c1ccccc1 | 5 | -3 | -2 | 3 | -4 | -2
CCOC(=O)Cc1csc(NC(=O)Nc2ccc(OC(F)(F)F)cc2)n1 | -15 | -17 | 41* | 10 | 5 | 34*
CCOc1cc(CNCCc2ccc(S(N)(=O)=O)cc2)cc(Cl)c1OCc1ccccc1 | 0 | -19 | 32 | 21* | 7 | -14
COC1c2ccccc2C(=O)N1Cc1ccc(F)cc1 (stereo not drawn) | 1 | 15 | -17 | 0 | -2 | 3
COc1ccc(C(C(=O)NC2CCCC2)N(C(=O)c2ccoc2C)c2ccc(C)c(C)c2)cc1 (stereo not drawn) | -14 | -6 | 8 | -1 | -10 | 25*
CCN(CC)C(=O)[C@H]1C[C@H](CC(=O)NCc2ccc(OC)c(OC)c2)C(=O)N2CCc3c([nH]c4ccc(Cl)cc34)[C@]12C | 20 | 7 | -10 | 2 | -8 | -6
COc1ccc(/C=C2\CCCC3C2=NN(C(=O)c2scnc2C)C3c2ccc(OC)c(OC)c2)cc1OC (stereo not drawn) | 17 | 10 | -19 | 19* | -4 | -1
CCc1nc2ccc(C(=O)NC(C)(C)C)cn2c1N(CC)Cc1cccc(Br)c1 | 4 | -5 | -6 | 0 | -10 | -7
O=c1oc2ccccc2c(Nc2ccc(Cl)cc2)c1[N+](=O)[O-] | 4 | -5 | -1 | 12 | 1 | -4
CCCCCCOC(=O)C[N+](C)(C)CCOC1CC2CCC1(C)C2(C)C (stereo not drawn) | 3 | 10 | -5 | 0 | -3 | -2
CC(C)(C)OC(=O)NCCCC[C@@H](C(=O)NCCCCCCCCCCC(=O)N1CCN(C(=O)OC(C)(C)C)CC1)n1cc(CCO)nn1 | 11 | -10 | -4 | 1 | -6 | -2
COc1cc(C(=O)O/N=C2\CCCc3c2ccc(OC)c3[N+](=O)[O-])cc(OC)c1OC | -5 | -17 | 25* | 1 | -4 | 8
CN1CCN(Cc2nnc(-c3ccccc3)o2)CC1 | -21 | 0 | -3 | 0 | -2 | -5
CCCN1CCC(NC(=S)Nc2cccc(Cl)c2Cl)CC1 | 22 | 9 | -13 | 0 | 26* | -8

Compound activity: PubChem, The Scripps Research Institute Molecular Screening Center
